Experimental data taken from the supplement of paper PMC11732987, “Enantioselective OTUD7B fragment discovery through chemoproteomics screening and high-throughput optimisation” (Communications Chemistry, 2025).

Tests used:
Assay in all cases: log2 ratio of Biotin-Ahx-Ub-VS probe labelling (fragment/DMSO); higher = less target engagement (more negative = stronger competition), active = hit call of the paper (q ≤ 0.05, log2 ratio ≤ -1)
Settings in all cases: compound concentration: 200 uM; treatment time: 3 h
USP9X = USP9X (UniProt Q93008)
How it was run: (§1)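 Using Biotin-Ahx-Ub-VS at 0.5 µM final for 1 h, DUBs were labelled in HEK293T lysate (495 µg per sample) that had first been treated in triplicate with fragment at 200 µM or vehicle for 3 h. NeutrAvidin enrichment, LysC and trypsin digestion and diaPASEF LC-MS/MS followed. Spectronaut label-free quantities were global-median-normalised. Values are average log2 fragment/vehicle ratios by unpaired t-test, using proteins with ≥2 unique peptides.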

UniProt O00487 = target: UniProt O00487
How it was run: as §1

UniProt O00507 = target: UniProt O00507
How it was run: as §1

UniProt P51784 = target: UniProt P51784
How it was run: as §1

UniProt Q5T2D3 = target: T1, UniProt Q5T2D3
T1 sequence (whole entry): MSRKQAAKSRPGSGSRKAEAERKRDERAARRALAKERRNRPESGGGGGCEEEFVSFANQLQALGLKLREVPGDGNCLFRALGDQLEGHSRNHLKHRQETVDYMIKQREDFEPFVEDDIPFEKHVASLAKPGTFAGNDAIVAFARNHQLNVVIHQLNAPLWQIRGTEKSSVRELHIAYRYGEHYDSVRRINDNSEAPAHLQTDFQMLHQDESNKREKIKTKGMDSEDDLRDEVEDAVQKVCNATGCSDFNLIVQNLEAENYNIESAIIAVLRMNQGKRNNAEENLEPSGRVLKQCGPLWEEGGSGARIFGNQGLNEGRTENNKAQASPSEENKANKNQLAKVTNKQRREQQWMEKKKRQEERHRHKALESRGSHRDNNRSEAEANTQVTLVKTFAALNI
How it was run: as §1

UniProt Q8TE49 = target: T2, UniProt Q8TE49
T2 sequence (whole entry): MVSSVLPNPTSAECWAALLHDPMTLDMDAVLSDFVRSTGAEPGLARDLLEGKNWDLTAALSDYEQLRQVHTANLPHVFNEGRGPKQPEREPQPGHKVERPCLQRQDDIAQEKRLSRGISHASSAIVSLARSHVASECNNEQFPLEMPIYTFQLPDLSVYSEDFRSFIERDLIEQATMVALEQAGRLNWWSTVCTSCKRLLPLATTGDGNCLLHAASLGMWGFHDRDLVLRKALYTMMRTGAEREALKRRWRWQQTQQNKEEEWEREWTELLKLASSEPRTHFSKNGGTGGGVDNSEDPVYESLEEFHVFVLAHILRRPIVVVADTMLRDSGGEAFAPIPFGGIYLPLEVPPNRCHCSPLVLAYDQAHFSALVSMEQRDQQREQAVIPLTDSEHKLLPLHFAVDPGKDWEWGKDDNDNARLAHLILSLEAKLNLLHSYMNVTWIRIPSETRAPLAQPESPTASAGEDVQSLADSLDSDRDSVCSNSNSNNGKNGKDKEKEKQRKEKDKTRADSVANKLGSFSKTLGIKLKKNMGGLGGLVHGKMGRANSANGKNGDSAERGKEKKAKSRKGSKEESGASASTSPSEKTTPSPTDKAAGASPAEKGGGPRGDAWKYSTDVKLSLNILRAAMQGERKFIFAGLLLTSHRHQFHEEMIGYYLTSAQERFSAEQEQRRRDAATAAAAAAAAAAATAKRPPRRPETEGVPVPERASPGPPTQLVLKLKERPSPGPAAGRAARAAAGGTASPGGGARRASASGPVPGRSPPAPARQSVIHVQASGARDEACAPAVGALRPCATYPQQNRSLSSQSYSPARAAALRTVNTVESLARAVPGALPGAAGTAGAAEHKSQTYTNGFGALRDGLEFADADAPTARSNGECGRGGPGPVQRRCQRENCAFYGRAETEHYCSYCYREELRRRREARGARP
How it was run: as §1

UniProt Q9P2H5 = target: T3, UniProt Q9P2H5
T3 sequence (whole entry): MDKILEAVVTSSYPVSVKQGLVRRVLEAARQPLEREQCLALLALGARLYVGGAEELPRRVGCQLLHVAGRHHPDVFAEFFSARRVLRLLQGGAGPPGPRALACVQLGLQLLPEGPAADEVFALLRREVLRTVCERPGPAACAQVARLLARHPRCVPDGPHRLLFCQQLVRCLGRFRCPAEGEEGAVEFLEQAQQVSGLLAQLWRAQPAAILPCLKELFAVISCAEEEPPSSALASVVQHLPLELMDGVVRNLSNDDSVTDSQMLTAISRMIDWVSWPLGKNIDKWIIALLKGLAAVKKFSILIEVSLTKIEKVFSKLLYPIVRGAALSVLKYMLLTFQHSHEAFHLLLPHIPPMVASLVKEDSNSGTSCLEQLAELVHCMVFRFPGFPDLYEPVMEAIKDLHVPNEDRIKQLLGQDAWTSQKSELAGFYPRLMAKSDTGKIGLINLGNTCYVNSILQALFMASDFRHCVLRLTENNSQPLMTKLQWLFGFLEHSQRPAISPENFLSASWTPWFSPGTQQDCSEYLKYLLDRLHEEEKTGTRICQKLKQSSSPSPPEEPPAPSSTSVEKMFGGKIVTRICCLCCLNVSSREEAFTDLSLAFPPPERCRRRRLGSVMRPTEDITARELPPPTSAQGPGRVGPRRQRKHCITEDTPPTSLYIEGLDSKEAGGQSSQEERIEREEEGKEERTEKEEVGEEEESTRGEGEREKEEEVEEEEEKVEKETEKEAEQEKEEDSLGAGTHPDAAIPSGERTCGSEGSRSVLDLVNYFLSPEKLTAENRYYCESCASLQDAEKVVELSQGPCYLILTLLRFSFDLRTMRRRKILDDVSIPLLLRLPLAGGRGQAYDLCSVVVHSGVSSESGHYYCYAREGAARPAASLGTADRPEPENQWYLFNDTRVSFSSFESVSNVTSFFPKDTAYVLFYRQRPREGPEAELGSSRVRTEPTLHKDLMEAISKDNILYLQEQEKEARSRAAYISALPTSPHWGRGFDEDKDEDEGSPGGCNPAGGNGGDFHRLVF
How it was run: as §1

UniProt Q9UGI0 = target: T4, UniProt Q9UGI0
T4 sequence (whole entry): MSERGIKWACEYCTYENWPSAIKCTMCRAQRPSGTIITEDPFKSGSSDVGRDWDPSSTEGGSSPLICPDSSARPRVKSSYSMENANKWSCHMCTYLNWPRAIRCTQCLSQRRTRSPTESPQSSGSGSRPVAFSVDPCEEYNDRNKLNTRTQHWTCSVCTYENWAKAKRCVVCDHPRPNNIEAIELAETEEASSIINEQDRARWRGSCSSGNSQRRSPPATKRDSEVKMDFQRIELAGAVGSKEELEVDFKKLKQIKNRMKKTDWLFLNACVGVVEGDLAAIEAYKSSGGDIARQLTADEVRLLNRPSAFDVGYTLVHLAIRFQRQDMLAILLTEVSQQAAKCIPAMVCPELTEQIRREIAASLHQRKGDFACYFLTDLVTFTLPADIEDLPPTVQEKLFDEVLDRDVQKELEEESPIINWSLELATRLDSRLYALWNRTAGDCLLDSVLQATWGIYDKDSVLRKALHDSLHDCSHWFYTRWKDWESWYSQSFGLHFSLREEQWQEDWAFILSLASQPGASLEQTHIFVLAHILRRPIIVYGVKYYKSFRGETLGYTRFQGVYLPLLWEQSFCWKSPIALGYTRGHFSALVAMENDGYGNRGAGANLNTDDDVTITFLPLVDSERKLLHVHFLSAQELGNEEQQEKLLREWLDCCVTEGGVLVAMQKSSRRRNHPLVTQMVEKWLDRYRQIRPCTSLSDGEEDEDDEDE
How it was run: as §1

YOD1 = target: T5, YOD1 (UniProt Q5VVQ6)
T5 sequence (whole entry): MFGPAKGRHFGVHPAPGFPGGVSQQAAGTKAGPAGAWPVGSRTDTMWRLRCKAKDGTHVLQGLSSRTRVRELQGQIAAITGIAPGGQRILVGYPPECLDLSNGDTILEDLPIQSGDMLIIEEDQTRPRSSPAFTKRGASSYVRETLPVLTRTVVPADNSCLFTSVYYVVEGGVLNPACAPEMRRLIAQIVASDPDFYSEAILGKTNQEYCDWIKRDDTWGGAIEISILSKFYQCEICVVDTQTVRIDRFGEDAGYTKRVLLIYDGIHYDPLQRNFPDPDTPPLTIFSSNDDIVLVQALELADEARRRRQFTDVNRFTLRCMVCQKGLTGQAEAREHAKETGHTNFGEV
How it was run: as §1

Measured: log2 ratio of Biotin-Ahx-Ub-VS probe labelling

UniProt O00507, sequence (O00507 whole entry): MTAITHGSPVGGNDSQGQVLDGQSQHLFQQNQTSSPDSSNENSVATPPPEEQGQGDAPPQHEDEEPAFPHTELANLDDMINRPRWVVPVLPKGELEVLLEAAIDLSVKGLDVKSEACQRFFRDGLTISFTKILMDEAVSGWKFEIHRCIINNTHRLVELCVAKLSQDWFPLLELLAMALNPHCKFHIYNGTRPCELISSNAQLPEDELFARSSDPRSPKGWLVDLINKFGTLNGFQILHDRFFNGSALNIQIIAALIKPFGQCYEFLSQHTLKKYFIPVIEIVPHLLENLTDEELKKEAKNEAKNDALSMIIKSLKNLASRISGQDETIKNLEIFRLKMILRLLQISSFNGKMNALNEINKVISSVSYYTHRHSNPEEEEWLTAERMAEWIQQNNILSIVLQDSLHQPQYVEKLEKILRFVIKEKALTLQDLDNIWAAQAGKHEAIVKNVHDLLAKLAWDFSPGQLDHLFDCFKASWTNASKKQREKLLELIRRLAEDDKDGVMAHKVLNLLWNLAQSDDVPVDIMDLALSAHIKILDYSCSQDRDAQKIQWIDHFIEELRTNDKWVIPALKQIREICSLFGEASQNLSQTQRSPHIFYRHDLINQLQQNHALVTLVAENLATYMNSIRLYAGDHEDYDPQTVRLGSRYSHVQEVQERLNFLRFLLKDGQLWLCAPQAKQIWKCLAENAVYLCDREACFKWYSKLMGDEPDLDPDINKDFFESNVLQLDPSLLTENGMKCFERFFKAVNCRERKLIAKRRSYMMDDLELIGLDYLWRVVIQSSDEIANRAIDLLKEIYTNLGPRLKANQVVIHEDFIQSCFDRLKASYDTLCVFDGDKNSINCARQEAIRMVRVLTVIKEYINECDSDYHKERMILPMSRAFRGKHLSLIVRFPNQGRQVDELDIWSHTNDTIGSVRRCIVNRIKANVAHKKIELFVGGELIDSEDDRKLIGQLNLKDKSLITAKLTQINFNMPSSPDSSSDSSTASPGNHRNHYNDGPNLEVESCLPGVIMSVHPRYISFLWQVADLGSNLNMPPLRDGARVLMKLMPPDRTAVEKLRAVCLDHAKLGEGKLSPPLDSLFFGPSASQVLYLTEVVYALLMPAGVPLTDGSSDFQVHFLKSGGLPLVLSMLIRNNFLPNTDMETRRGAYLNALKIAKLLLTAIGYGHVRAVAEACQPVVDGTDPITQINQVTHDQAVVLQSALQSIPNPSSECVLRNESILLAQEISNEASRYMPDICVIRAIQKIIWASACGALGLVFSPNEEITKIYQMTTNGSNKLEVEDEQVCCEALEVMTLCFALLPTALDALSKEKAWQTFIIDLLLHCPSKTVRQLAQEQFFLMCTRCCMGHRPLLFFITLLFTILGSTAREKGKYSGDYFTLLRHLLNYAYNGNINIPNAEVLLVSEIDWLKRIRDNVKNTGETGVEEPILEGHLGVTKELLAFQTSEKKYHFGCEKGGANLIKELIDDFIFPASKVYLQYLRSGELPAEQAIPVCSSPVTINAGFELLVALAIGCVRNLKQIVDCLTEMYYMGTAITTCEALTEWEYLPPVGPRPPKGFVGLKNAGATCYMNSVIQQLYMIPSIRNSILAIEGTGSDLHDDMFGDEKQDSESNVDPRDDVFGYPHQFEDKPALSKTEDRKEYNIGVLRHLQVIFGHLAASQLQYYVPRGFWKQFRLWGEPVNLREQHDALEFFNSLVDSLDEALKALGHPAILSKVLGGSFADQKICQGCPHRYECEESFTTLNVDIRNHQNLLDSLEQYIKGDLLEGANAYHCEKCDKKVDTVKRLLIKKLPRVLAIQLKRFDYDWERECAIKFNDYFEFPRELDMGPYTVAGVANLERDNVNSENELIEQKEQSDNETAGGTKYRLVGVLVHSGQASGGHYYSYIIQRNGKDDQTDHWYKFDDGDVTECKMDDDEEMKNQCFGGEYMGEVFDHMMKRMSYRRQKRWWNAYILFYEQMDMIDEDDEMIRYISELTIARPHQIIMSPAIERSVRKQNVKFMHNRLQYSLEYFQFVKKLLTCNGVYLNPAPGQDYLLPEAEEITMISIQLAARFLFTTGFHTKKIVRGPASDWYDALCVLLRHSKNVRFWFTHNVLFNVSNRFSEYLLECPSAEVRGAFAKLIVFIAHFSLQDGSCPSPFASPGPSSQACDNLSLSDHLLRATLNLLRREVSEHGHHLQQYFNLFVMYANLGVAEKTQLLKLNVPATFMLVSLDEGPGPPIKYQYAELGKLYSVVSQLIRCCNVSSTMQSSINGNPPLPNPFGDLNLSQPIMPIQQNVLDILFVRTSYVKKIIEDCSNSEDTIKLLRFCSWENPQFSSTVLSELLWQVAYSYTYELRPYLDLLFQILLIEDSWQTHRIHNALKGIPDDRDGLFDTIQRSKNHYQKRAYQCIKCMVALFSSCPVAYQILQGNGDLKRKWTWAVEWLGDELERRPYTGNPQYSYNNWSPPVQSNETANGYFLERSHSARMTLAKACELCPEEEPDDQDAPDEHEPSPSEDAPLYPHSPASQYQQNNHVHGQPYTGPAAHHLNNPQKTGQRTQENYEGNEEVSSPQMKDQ
USP9X, sequence (Q93008 whole entry, the tested form may be a part): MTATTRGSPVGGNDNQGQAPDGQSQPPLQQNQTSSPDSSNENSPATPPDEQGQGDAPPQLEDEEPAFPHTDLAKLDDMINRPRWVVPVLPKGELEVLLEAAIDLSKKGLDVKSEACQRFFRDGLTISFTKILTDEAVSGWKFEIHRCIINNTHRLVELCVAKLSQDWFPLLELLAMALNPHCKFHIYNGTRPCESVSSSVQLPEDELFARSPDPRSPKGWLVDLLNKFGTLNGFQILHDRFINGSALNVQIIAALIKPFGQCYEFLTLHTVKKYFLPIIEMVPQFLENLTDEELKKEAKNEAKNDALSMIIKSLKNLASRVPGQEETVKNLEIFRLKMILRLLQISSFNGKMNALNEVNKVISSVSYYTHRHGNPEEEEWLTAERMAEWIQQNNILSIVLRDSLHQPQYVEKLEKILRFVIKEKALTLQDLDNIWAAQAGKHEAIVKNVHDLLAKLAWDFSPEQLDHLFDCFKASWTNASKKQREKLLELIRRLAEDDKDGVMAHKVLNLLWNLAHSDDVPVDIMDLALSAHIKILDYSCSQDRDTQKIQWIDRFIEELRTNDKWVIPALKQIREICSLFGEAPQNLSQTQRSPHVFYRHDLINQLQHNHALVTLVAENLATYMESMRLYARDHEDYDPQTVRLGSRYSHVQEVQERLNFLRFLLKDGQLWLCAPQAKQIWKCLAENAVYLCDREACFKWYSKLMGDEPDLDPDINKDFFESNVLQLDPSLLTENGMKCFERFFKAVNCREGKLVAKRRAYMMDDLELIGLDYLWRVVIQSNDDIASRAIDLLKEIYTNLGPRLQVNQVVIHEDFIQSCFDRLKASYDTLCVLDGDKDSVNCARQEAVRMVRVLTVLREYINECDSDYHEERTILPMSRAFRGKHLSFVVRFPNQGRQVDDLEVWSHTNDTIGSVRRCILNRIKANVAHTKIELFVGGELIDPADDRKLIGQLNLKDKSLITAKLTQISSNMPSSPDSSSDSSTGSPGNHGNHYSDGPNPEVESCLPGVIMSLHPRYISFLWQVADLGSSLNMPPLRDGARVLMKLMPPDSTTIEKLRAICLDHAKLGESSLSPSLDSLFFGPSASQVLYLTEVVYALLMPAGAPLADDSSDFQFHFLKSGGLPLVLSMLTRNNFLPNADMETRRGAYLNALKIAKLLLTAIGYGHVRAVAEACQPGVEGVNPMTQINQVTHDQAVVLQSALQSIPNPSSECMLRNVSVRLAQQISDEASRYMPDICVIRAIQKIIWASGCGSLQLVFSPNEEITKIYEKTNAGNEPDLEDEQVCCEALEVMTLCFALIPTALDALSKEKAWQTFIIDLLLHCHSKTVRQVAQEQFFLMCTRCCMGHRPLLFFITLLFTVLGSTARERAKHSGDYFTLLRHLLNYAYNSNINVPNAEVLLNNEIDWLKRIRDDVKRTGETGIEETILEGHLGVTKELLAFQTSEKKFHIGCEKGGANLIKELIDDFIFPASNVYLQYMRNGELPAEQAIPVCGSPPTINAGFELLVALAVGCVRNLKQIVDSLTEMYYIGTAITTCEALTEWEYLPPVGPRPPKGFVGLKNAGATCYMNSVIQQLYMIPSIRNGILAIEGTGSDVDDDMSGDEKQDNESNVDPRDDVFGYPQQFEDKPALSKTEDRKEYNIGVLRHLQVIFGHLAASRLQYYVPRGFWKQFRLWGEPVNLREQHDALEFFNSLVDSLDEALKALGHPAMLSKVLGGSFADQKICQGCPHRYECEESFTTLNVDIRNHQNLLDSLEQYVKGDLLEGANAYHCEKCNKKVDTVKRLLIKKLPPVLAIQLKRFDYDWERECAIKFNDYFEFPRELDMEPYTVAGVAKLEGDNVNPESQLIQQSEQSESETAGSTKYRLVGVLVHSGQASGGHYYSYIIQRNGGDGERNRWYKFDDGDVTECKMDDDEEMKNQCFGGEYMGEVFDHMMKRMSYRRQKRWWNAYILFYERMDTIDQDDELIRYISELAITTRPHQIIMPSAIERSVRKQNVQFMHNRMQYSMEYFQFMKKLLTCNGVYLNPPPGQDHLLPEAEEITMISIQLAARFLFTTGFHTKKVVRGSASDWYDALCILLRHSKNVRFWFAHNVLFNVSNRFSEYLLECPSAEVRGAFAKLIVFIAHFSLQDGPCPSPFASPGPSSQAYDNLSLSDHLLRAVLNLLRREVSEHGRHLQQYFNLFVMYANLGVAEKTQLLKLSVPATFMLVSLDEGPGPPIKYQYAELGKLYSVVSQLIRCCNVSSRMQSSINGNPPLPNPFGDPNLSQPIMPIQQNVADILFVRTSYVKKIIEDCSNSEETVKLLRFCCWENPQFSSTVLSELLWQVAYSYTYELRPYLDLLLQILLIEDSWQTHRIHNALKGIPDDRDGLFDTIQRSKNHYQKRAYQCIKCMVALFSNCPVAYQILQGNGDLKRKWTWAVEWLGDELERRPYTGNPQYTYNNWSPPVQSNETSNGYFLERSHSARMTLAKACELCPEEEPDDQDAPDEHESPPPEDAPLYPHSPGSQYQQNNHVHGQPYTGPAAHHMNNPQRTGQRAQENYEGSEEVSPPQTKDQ

O=C(CCl)NCc1cccc(F)c1
inactive: USP9X 0.0745 | UniProt O00487 -0.0795 | UniProt O00507 0.176 | UniProt P51784 -0.104 | UniProt Q5T2D3 -0.0819 | UniProt Q8TE49 -0.349 | UniProt Q9P2H5 0.0328 | UniProt Q9UGI0 -0.684 | YOD1 -0.0324
